# Target: HOXA4 (Homo sapiens, UniProt Q00056 201-287, R217L)
# Experiment: PBM; 200 nM protein, PBS
# Conditions: dsDNA, one strand shown
# Chain of HOXA4 (Homo sapiens, UniProt Q00056 201-287, R217L) (Q00056 201-287 R217L): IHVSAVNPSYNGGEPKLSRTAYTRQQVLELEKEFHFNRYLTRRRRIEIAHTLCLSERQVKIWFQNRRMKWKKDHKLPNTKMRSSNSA
row,Sequence,binding signal
1,AATCCCCC,"9.86 upbm affinity estimate (log intensity, higher = more binding, comparable within an allelic series)"
2,ACCCGTAG,"9.7 upbm affinity estimate (log intensity, higher = more binding, comparable within an allelic series)"
3,AGGGGGCA,"9.81 upbm affinity estimate (log intensity, higher = more binding, comparable within an allelic series)"
4,AGCTCCCC,"9.69 upbm affinity estimate (log intensity, higher = more binding, comparable within an allelic series)"
5,CCGGCACG,"9.91 upbm affinity estimate (log intensity, higher = more binding, comparable within an allelic series)"
6,AACATTAG,"10.8 upbm affinity estimate (log intensity, higher = more binding, comparable within an allelic series)"
7,GACCCCCC,"9.56 upbm affinity estimate (log intensity, higher = more binding, comparable within an allelic series)"
8,ACCCTAGG,"9.89 upbm affinity estimate (log intensity, higher = more binding, comparable within an allelic series)"
9,AGGAGTCC,"9.79 upbm affinity estimate (log intensity, higher = more binding, comparable within an allelic series)"
10,CCTGCTCC,"9.88 upbm affinity estimate (log intensity, higher = more binding, comparable within an allelic series)"
11,GGACTCCC,"9.72 upbm affinity estimate (log intensity, higher = more binding, comparable within an allelic series)"
12,CACGGTGC,"9.8 upbm affinity estimate (log intensity, higher = more binding, comparable within an allelic series)"
13,CATGATTA,"11.4 upbm affinity estimate (log intensity, higher = more binding, comparable within an allelic series)"
14,CCCCGACC,"9.84 upbm affinity estimate (log intensity, higher = more binding, comparable within an allelic series)"
15,AGTCCTTC,"9.81 upbm affinity estimate (log intensity, higher = more binding, comparable within an allelic series)"
16,CCACGCCC,"9.85 upbm affinity estimate (log intensity, higher = more binding, comparable within an allelic series)"
17,CCTCCGTC,"9.8 upbm affinity estimate (log intensity, higher = more binding, comparable within an allelic series)"
18,CCTCCAGC,"9.82 upbm affinity estimate (log intensity, higher = more binding, comparable within an allelic series)"
19,CAGGGGGA,"9.64 upbm affinity estimate (log intensity, higher = more binding, comparable within an allelic series)"
20,AGGGCGAG,"9.74 upbm affinity estimate (log intensity, higher = more binding, comparable within an allelic series)"
21,CCAGCCGG,"9.68 upbm affinity estimate (log intensity, higher = more binding, comparable within an allelic series)"
22,CAATCACG,"10.8 upbm affinity estimate (log intensity, higher = more binding, comparable within an allelic series)"
23,CCTGGGCG,"9.75 upbm affinity estimate (log intensity, higher = more binding, comparable within an allelic series)"
24,CTCCCACC,"9.72 upbm affinity estimate (log intensity, higher = more binding, comparable within an allelic series)"
25,CCAGCGGG,"9.65 upbm affinity estimate (log intensity, higher = more binding, comparable within an allelic series)"
26,CCTTCCCG,"9.86 upbm affinity estimate (log intensity, higher = more binding, comparable within an allelic series)"
27,CAGACCTC,"9.83 upbm affinity estimate (log intensity, higher = more binding, comparable within an allelic series)"
28,CACACCGG,"9.68 upbm affinity estimate (log intensity, higher = more binding, comparable within an allelic series)"

# Target: HOXA4 (Homo sapiens, UniProt Q00056 201-287)
# Sequence (Q00056 201-287): as the sequence (Q00056 201-287 R217L) above, with L17R counted along it
# Experiment: PBM; 200 nM protein, PBS
# Conditions: dsDNA, one strand shown
row,Sequence,binding signal
1,CTAATCTA,"12 upbm affinity estimate (log intensity, higher = more binding, comparable within an allelic series)"
2,AACGAATT,"11.6 upbm affinity estimate (log intensity, higher = more binding, comparable within an allelic series)"
3,AATCCCCC,"9.87 upbm affinity estimate (log intensity, higher = more binding, comparable within an allelic series)"
4,ACCCGTAG,"9.84 upbm affinity estimate (log intensity, higher = more binding, comparable within an allelic series)"
5,AGGGGGCA,"9.88 upbm affinity estimate (log intensity, higher = more binding, comparable within an allelic series)"
6,AGCTCCCC,"9.78 upbm affinity estimate (log intensity, higher = more binding, comparable within an allelic series)"
7,CCGGCACG,"9.85 upbm affinity estimate (log intensity, higher = more binding, comparable within an allelic series)"
8,CAATTTAG,"12.1 upbm affinity estimate (log intensity, higher = more binding, comparable within an allelic series)"
9,AACATTAG,"12.4 upbm affinity estimate (log intensity, higher = more binding, comparable within an allelic series)"
10,GAGTAATA,"11.7 upbm affinity estimate (log intensity, higher = more binding, comparable within an allelic series)"
11,ATAAATCG,"11.5 upbm affinity estimate (log intensity, higher = more binding, comparable within an allelic series)"
12,GACCCCCC,"9.7 upbm affinity estimate (log intensity, higher = more binding, comparable within an allelic series)"
13,ACCCTAGG,"9.97 upbm affinity estimate (log intensity, higher = more binding, comparable within an allelic series)"
14,AGGAGTCC,"9.77 upbm affinity estimate (log intensity, higher = more binding, comparable within an allelic series)"
15,GAAAACGA,"10.9 upbm affinity estimate (log intensity, higher = more binding, comparable within an allelic series)"
16,CCTGCTCC,"9.83 upbm affinity estimate (log intensity, higher = more binding, comparable within an allelic series)"
17,GGACTCCC,"9.84 upbm affinity estimate (log intensity, higher = more binding, comparable within an allelic series)"
18,CACGGTGC,"9.75 upbm affinity estimate (log intensity, higher = more binding, comparable within an allelic series)"
19,CATGATTA,"12.6 upbm affinity estimate (log intensity, higher = more binding, comparable within an allelic series)"
20,CCCCGACC,"9.87 upbm affinity estimate (log intensity, higher = more binding, comparable within an allelic series)"

row,Sequence,binding signal
1,AGTCCTTC,"9.61 upbm affinity estimate (log intensity, higher = more binding, comparable within an allelic series)"
2,CCACGCCC,"9.64 upbm affinity estimate (log intensity, higher = more binding, comparable within an allelic series)"
3,CCTCCGTC,"9.63 upbm affinity estimate (log intensity, higher = more binding, comparable within an allelic series)"
4,CCTCCAGC,"9.83 upbm affinity estimate (log intensity, higher = more binding, comparable within an allelic series)"
5,CAGGGGGA,"9.87 upbm affinity estimate (log intensity, higher = more binding, comparable within an allelic series)"
6,AGGGCGAG,"9.74 upbm affinity estimate (log intensity, higher = more binding, comparable within an allelic series)"
7,AATTGTTC,"11.9 upbm affinity estimate (log intensity, higher = more binding, comparable within an allelic series)"
8,CCAGCCGG,"9.56 upbm affinity estimate (log intensity, higher = more binding, comparable within an allelic series)"
9,CAATCACG,"11.2 upbm affinity estimate (log intensity, higher = more binding, comparable within an allelic series)"
10,CCTGGGCG,"9.75 upbm affinity estimate (log intensity, higher = more binding, comparable within an allelic series)"
11,CTCCCACC,"9.74 upbm affinity estimate (log intensity, higher = more binding, comparable within an allelic series)"
12,CTCATCTA,"11.5 upbm affinity estimate (log intensity, higher = more binding, comparable within an allelic series)"
13,GTCTATAA,"11.4 upbm affinity estimate (log intensity, higher = more binding, comparable within an allelic series)"
14,TGATGACA,"11.8 upbm affinity estimate (log intensity, higher = more binding, comparable within an allelic series)"
15,ACGTTTAG,"11 upbm affinity estimate (log intensity, higher = more binding, comparable within an allelic series)"
16,CCAGCGGG,"9.72 upbm affinity estimate (log intensity, higher = more binding, comparable within an allelic series)"
17,AGTAATTC,"11.6 upbm affinity estimate (log intensity, higher = more binding, comparable within an allelic series)"
18,CCTTCCCG,"9.79 upbm affinity estimate (log intensity, higher = more binding, comparable within an allelic series)"
19,CAGACCTC,"9.81 upbm affinity estimate (log intensity, higher = more binding, comparable within an allelic series)"
20,CACACCGG,"9.76 upbm affinity estimate (log intensity, higher = more binding, comparable within an allelic series)"

# Target: HOXA4 (Homo sapiens, UniProt Q00056 201-287, W262F)
# Sequence (Q00056 201-287 W262F): as the sequence (Q00056 201-287 R217L) above, with L17R, W62F counted along it
# Experiment: PBM; 200 nM protein, PBS
# Conditions: dsDNA, one strand shown
row,Sequence,binding signal
1,AATCCCCC,"9.73 upbm affinity estimate (log intensity, higher = more binding, comparable within an allelic series)"
2,ACCCGTAG,"9.82 upbm affinity estimate (log intensity, higher = more binding, comparable within an allelic series)"
3,AGGGGGCA,"9.82 upbm affinity estimate (log intensity, higher = more binding, comparable within an allelic series)"
4,AGCTCCCC,"9.81 upbm affinity estimate (log intensity, higher = more binding, comparable within an allelic series)"
5,CCGGCACG,"9.93 upbm affinity estimate (log intensity, higher = more binding, comparable within an allelic series)"
6,AACATTAG,"10.7 upbm affinity estimate (log intensity, higher = more binding, comparable within an allelic series)"
7,GACCCCCC,"9.59 upbm affinity estimate (log intensity, higher = more binding, comparable within an allelic series)"
8,ACCCTAGG,"9.92 upbm affinity estimate (log intensity, higher = more binding, comparable within an allelic series)"
9,AGGAGTCC,"9.94 upbm affinity estimate (log intensity, higher = more binding, comparable within an allelic series)"
10,CCTGCTCC,"9.97 upbm affinity estimate (log intensity, higher = more binding, comparable within an allelic series)"
11,GGACTCCC,"9.79 upbm affinity estimate (log intensity, higher = more binding, comparable within an allelic series)"
12,CACGGTGC,"9.86 upbm affinity estimate (log intensity, higher = more binding, comparable within an allelic series)"
13,CATGATTA,"10.8 upbm affinity estimate (log intensity, higher = more binding, comparable within an allelic series)"
14,CCCCGACC,"9.99 upbm affinity estimate (log intensity, higher = more binding, comparable within an allelic series)"
15,AGTCCTTC,"9.89 upbm affinity estimate (log intensity, higher = more binding, comparable within an allelic series)"
16,CCACGCCC,"9.99 upbm affinity estimate (log intensity, higher = more binding, comparable within an allelic series)"
17,CCTCCGTC,"9.84 upbm affinity estimate (log intensity, higher = more binding, comparable within an allelic series)"
18,CCTCCAGC,"9.76 upbm affinity estimate (log intensity, higher = more binding, comparable within an allelic series)"
19,CAGGGGGA,"9.7 upbm affinity estimate (log intensity, higher = more binding, comparable within an allelic series)"
20,AGGGCGAG,"9.91 upbm affinity estimate (log intensity, higher = more binding, comparable within an allelic series)"
21,CCAGCCGG,"9.77 upbm affinity estimate (log intensity, higher = more binding, comparable within an allelic series)"
22,CAATCACG,"10.5 upbm affinity estimate (log intensity, higher = more binding, comparable within an allelic series)"
23,CCTGGGCG,"9.8 upbm affinity estimate (log intensity, higher = more binding, comparable within an allelic series)"
24,CTCCCACC,"9.88 upbm affinity estimate (log intensity, higher = more binding, comparable within an allelic series)"
25,CCAGCGGG,"9.76 upbm affinity estimate (log intensity, higher = more binding, comparable within an allelic series)"
26,CCTTCCCG,"9.89 upbm affinity estimate (log intensity, higher = more binding, comparable within an allelic series)"
27,CAGACCTC,"9.9 upbm affinity estimate (log intensity, higher = more binding, comparable within an allelic series)"
28,CACACCGG,"9.81 upbm affinity estimate (log intensity, higher = more binding, comparable within an allelic series)"

# Reference: paper PMC11006913
